The panel holds about 83,000 compounds, 20% with a hit somewhere; the sample as a whole holds those more often.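 Single-dose data. Exposure time 48 hours. Values below 10 considered active.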 A number with no mark means an inactive call. Calls of active or inactive are those of the source.
What follows are compounds tested on SN12C renal (assay: NCI-60 one-dose screen, 48 h (100 = growth as untreated, 0 = no growth, -100 = all killed)). Settings: 10 µM.

Question: For Clc1ccc(/C=C2\CCCC3C2=Nc2ccccc2NC3c2ccc(Cl)cc2)cc1 (stereo not given), which growth is on record?
Answer: 85.3%

Question: Which growth does the source give for CCC(c1ccc(OC)cc1)C(CC)c1ccc(O)c(CN2CCN(C)CC2)c1 (stereo not given) here?
Answer: 55.1%

Question: How did the growth turn out when CC[C@@H](C(=O)[C@H](C)[C@H](O)[C@@H](C)[C@H]1O[C@H]([C@@H](CC)C(=O)N(CC)CC)CC[C@H]1C)C1O[C@]2(C=C[C@@H](O)[C@]3(CC[C@@](C)([C@H]4CC[C@](O)(CC)[C@H](C)O4)O3)O2)[C@H](C)C[C@@H]1C (stereo not given in full) was run?
Answer: 17.4%

Question: For c1ccc(/C(=N\Nc2ccc3ccccc3n2)c2ccccn2)cc1, which growth is on record?
Answer: 18.5%

Question: For O=C(NCCCNS(=O)(=O)c1ccc(Cl)cc1)Nc1ccc(-n2cc(-c3ccncc3)c(-c3ccc(Cl)c(O)c3)n2)cc1, which growth is on record?
Answer: 46.1%

Question: Nc1ncnc2c1ncn2C1(CO)OCC(O)C(O)C1O (stereo not given) was tested. Which growth did it give?
Answer: 103%

Question: How did the growth turn out when CN(C)CCOc1ccc(-c2nc3sccn3c2-c2ccnc(S(C)(=O)=O)n2)cc1 was run?
Answer: 101%

Question: CC[C@H]1OC(=O)[C@H](C)[C@@H](O[C@H]2C[C@@](C)(OC)[C@@H](O)[C@H](C)O2)[C@H](C)[C@@H](O[C@@H]2O[C@H](C)C[C@H](N(C)C)[C@H]2O)[C@](C)(OC)C/C(C)=C2/O[C@@]1(C)C=C2C was tested. Which growth did it give?
Answer: 76.9%

Question: Which growth does the source give for COc1cc(/C=C2\CCCC3=C2NC(N)=NC3c2cc(OC)c(OC)c(OC)c2)cc(OC)c1OC (stereo not given) here?
Answer: -5.19% (active)

Question: With O=[N+]([O-])c1cccc(/C=N/NC(=S)NC23CC4CC(CC(C4)C2)C3)c1 as the compound, how does the growth read?
Answer: 83.1%

From PubChem BioAssay (NCI)
